Laboratory results taken from publication PMC4336329 (PLoS ONE, 2015).
Hit rate of the full screen: of about 310,000 compounds, about 14,000 (4.5%) showed an effect of 50% or more. Effects have a minus sign here. This excerpt belongs to a sample that is enriched for strong results.

What follows are molecules tested against human ether-à-go-go-related gene (hERG) potassium channel (human, UniProt Q12809) (assay: primary screen, population patch clamp on CHO cells stably expressing hERG; higher = less effect of the substance).
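Note: peak tail current of the secondary pulse compared with the same well before compound.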

human ether-à-go-go-related gene (hERG) potassium channel, sequence (Q12809 whole entry, looked up): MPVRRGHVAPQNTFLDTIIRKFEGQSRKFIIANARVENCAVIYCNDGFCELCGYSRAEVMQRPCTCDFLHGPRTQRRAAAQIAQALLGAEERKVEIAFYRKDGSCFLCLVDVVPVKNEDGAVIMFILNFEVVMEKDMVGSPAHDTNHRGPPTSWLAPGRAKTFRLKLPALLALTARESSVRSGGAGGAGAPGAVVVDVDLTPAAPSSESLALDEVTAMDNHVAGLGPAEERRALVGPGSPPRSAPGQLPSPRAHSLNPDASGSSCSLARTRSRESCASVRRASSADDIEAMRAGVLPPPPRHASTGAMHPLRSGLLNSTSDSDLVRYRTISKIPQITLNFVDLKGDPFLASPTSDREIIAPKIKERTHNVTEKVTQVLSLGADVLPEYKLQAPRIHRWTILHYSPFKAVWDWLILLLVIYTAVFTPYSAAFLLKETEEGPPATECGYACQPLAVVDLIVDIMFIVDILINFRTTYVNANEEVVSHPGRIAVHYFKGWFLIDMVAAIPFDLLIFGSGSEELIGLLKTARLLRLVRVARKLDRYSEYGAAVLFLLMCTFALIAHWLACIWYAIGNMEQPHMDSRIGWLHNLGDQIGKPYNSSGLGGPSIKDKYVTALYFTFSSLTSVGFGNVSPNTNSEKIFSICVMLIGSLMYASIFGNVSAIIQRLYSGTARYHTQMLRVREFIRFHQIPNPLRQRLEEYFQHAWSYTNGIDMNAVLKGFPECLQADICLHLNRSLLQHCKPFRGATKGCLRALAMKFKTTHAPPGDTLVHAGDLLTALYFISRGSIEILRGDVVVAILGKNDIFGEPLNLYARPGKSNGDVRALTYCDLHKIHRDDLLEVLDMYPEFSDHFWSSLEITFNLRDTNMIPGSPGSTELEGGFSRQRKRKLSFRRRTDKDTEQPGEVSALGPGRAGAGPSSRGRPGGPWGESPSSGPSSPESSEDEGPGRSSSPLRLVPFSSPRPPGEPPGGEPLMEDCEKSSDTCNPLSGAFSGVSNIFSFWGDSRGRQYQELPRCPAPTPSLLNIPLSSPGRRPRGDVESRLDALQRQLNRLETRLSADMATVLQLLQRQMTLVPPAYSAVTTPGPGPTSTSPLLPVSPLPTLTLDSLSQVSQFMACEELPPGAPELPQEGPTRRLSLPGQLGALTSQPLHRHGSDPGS

Row | SMILES | hERG current change (%, negative = inhibition) at 10uM
1 | CCN(CCCNC(=O)C1CCN(S(=O)(=O)CC)CC1)c1cccc(C)c1 | -40.4%
2 | Cc1ccccc1OCC(O)Cn1c(NCCN(C)C)nc2c1c(=O)n(C)c(=O)n2C (stereo not drawn) | -20.3%
3 | COc1ccc(C(=O)C2CCCN(Cc3ccc4nonc4c3)C2)cc1F (stereo not drawn) | -41.1%
4 | COc1ccc(O)c(CN2CCCC(N3CCN(c4ccccc4OC)CC3)C2)c1 (stereo not drawn) | -11%
5 | CC(=O)Nc1ccc(S(=O)(=O)Nc2c(C)nn(-c3ccccc3)c2C)cc1 | -7.68%
6 | CCN(C(=O)COc1ncnc2sccc12)c1ccccc1 | 63.8%
7 | COc1ccc([N+](=O)[O-])cc1CSc1ccccn1 | 1.85%
8 | COc1ccc(C(=O)NC(=S)NNC(=O)COc2ccccc2)cc1 | -2.47%
9 | Cn1c(-c2ccc(F)cc2)cnc1NCc1ccccc1 | -46.7%
10 | CC(C)CC(=O)NC(=S)Nc1nc(-c2cccc3ccccc23)cs1 | 12.7%
11 | Clc1ccc2nc(C3CCN(Cc4ccccc4)CC3)[nH]c2c1 | -73.4%
12 | Cc1ccc2nc(N(CCCN(C)C)C(=O)c3ccc(S(=O)(=O)N4CCc5ccccc5C4)cc3)sc2c1.Cl | -25.3%
13 | COc1ccc(Nc2nc3ccccc3n3nnnc23)cc1 | -7.93%
14 | COc1cc(OC)cc(-c2c(-c3ccc(F)cc3)c3cc(-c4ccc5cc[nH]c5c4)ccc3n2C)c1 | 14.2%
15 | N#Cc1ccccc1S(=O)(=O)N1CCN(C(=O)c2cn(-c3ccccc3)nc2-c2cccnc2)CC1 | -48%
16 | COc1cc(-c2noc(C)n2)cc(OC)c1OC | 13.4%
17 | CCOc1ccc(CNC(=O)CCC(=O)n2ncc3ccc(Cl)cc32)cc1 | -1.82%
18 | Cc1ccc(/C=C2\SC(=S)N(CCC(=O)NNC(=O)c3cccnc3)C2=O)cc1 | 1.06%
19 | Cc1ccc(C(=O)OCC(=O)N2CCCC2)cc1 | -2.99%
20 | Cc1ccc(S(=O)(=O)NCc2ccc(C(=O)N3CCN(c4ccc([N+](=O)[O-])cc4)CC3)cc2)cc1 | -70.7%
21 | O=C(NCCCN1CCOCC1)c1cc(Cl)ccc1Cl | 11.5%

Row | SMILES | hERG current change (%, negative = inhibition) at 10uM
22 | C=CCOC(=O)C(=O)/C=C/c1c(C)n(C)n(-c2ccccc2)c1=O | 27.2%
23 | CC(NS(=O)(=O)c1ccc(OCC(=O)Nc2cccc([N+](=O)[O-])c2)cc1)c1ccccc1 (stereo not drawn) | 3.21%
24 | CCN1C(=S)N[C@@H](c2cccs2)C(C(=O)OC)=C1C | 4.42%
25 | CNc1ccc(Br)cc(C(=O)/C=C/c2cccc(OC)c2)c1=O | -1.19%
26 | CCOC(=O)N1CCC(NC(=O)CCc2nc(C3=CCN(C)CC3)no2)CC1 | -3.37%
27 | COc1ccc(NC(=O)CSC2=NC(=O)CC(C)=N2)cc1 | 15.1%
28 | N=c1c(S(=O)(=O)c2ccc(Br)cc2)cc2c(=O)n3ccccc3nc2n1Cc1ccccc1 | 27%
29 | O=C(c1cc(C(=O)NCc2ccccc2)c(=O)n(Cc2ccccc2)c1)c1cc(Cl)ccc1O | -0.908%
30 | C[C@H]1CC[C@H]2C(=O)N3[C@H](c4cccc(N5CCCC5=O)c4)[C@@H](C)CC[C@H]3C(=O)N2[C@@H]1c1cccc(N2CCCC2=O)c1 | -56.3%
31 | CCOC(=O)CCCCCNC(=O)c1c(O)[nH]c(=O)[nH]c1=O | 17.7%
32 | CCOc1ccc2c(c1)C(c1cccs1)=NNC(c1cccnc1)=N2 | -65.4%
33 | O=C(CCCOc1ccccc1)Nc1nncs1 | -5.59%
34 | COc1ccc(NC(=S)N/C(=N/CS(=O)(=O)c2ccccc2)c2ccccc2)cc1 | -53%
35 | Cc1ccc(NC(=O)CSCC(=O)N2CCN(C(=O)c3ccco3)CC2)cc1 | -21.6%
36 | COc1ccccc1CN1C2CCCC1CC(NC(=O)/C=C/c1ccccc1)C2 (stereo not drawn) | -59.4%
37 | CCc1ccc(NC(=O)C2CCC(CNC(=O)[C@@H]3Cc4ccccc4CN3)CC2)cc1 (stereo partly drawn) | 4.23%
38 | COc1ccccc1N(CC(=O)NC1CCCC1)C(=O)C1(C)CC(=O)N=C2C=CC(C)=CN21 (stereo not drawn) | 12.5%
39 | CN(CCCS(=O)(=O)[O-])c1ccc(/C=C/c2ccc3ccccc3[n+]2C)cc1 | 19.6%
40 | COc1cccc(Nc2ncnc3onc(-c4ccccc4OC)c23)c1 | -4.9%
41 | Cc1cc(C)nc(/N=C(\N)Nc2ccc(SC(F)F)cc2)n1 | -74.7%
42 | O=C1c2ccccc2C(=O)N1COc1ccc(S(=O)(=O)N2CCOCC2)cc1[N+](=O)[O-] | -22.8%

Row | SMILES | hERG current change (%, negative = inhibition) at 10uM
43 | Cn1nnnc1SCC(=O)N1CCN(c2cccc(Cl)c2)CC1 | -26.8%
44 | Cn1c2c(c(=O)n(C)c1=O)CN(Cc1ccco1)CN2 | 4.7%
45 | Brc1ccc(-c2nnc3c4ccccc4nc(N4CCOCC4)n23)cc1 | -8.42%
46 | COC(=O)CSc1nnc(-c2cccs2)n1-c1ccc(Cl)cc1 | -60.4%
47 | COc1ccc(N2CCN(c3nc(NCCc4ccc(OC)c(OC)c4)nc(OC)n3)CC2)cc1 | -78.3%
48 | CCOC(=O)C(CC)Sc1nc2c(c(=O)[nH]c(=O)n2C)n1C/C=C(/C)Cl (stereo not drawn) | -82%
49 | C=CCc1cccc(C=Nc2ccc(Br)cc2)c1O | -4.96%
50 | Cc1cc(CC(C)C)n(-c2nc3ccccc3c(=O)n2OCc2ccccc2)n1 | -7.08%
51 | COc1ccc2cc(OCC(=O)NNC(=O)Nc3ccc(C(C)=O)cc3)ccc2c1 | 9.54%
52 | COc1ccc(OCC(=O)N2CCN(c3nnc(-c4ccc(C)cc4)c4ccccc34)CC2)cc1 | -44.9%
53 | CCCCn1c(N)c(N(C)C(=O)c2ccc(-n3cccn3)cc2)c(=O)[nH]c1=O | 0.138%
54 | COc1ccc(N2CCN(C3CC(=O)N(c4ccc5c(c4)OCCO5)C3=O)CC2)cc1 (stereo not drawn) | -2.06%
55 | Nc1c(S(=O)(=O)c2cc(Cl)ccc2Cl)c2nc3ccccc3nc2n1CCN1CCOCC1 | -15.3%
56 | Cn1c(O)c(C=NCCN2CCN(C(=O)Nc3ccccc3)CC2)c(=O)n(C)c1=O | 13.1%
57 | CC(C)Oc1ccc(CNCCC2(C(C)C)CCOC(C)(C)C2)cc1 (stereo not drawn) | -45.4%
58 | N#Cc1ccc(CN2CCN(C(=O)c3cccc(S(=O)(=O)N4CCCCCC4)c3)CC2)cc1 | -75.8%
59 | COc1ccc(Cn2c(O)c(C=NCCN3CCOCC3)c(=O)[nH]c2=O)cc1 | -14.4%
60 | CCCCN(C)CCCNC(=O)CCn1nc(-c2ccccc2)ccc1=O | -52.9%
61 | CCCN1Cc2cccc(C(=O)NC(CC(=O)OCC)c3ccc(C)cc3)c2C1=O (stereo not drawn) | -81.7%
62 | CCOC(=O)C1(CCOc2ccccc2)CCN(Cc2ccc3nonc3c2)CC1 | -17%
63 | CCOC(=O)c1c(NC(=O)CN2CCN(C(=O)c3ccco3)CC2)sc(C)c1C | -8.41%
